Coupling enz = qHTS Assay for Inhibitors of Fructose-1,6-bisphosphate Aldolase from Giardia Lamblia: Coupling assay counterscreen; coupling enzyme system counterscreen, AmpLite Red fluorescence; activity change, negative = inhibition, % at 58.2 µM, hits read low; 0.67% of 290,000 active; in the data active = activity change below about -30%
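Coupling enzymes only (glyceraldehyde-3-phosphate) + compound, at 57.5 uM final, 10 min RT; add substrate/coupling/AmpLite Red mix, 20 min RT; fluorescence ex 525/em 598 nm. Actives flag coupling-system interference.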
Tau fluor counter = Counterscreen qHTS for Inhibitors of Tau Fibril Formation, Fluorescence Polarization; tau K18 P301L Alexa594 fluorescence, heparin fibrillization; 0.93% of 280,000 active; AID 1463, 2008; Potency, µM (top dose mostly 57.7 µM), for the others: at the top dose activity change, negative = decrease; note: potency is the fitted concentration of half-maximal effect; nearly all actives have a fitted effect of over 55% in size
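Human K18 P301L tau (15 uM unlabeled plus 0.24 uM Alexa 594-labeled, final) in 100 mM sodium acetate pH 7 was mixed with compound and 20 uM heparin and incubated 6 hr at 37 C.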
Tau FP inhib = qHTS for Inhibitors of Tau Fibril Formation, Fluorescence Polarization. K18 P301L tau heparin fibrillization, Alexa594 FP, 6 h. Potency, µM (top dose mostly 57.7 µM), without a hit: top-dose activity, negative = inhibition, usual class: inhibitors. 0.39% of 280,000 active; note: potency is the fitted concentration of half-maximal effect; nearly all actives have a fitted effect of over 55% in size
Target sequence (P10636 561-689 P618L limits assumed): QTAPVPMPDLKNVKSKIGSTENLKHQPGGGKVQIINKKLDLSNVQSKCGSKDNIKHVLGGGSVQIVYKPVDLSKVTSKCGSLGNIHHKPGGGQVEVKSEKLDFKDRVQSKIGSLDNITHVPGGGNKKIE
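Human K18 P301L fragment (15 uM unlabeled plus 0.24 uM Alexa 594-labeled) in 100 mM sodium acetate pH 7 with compound, aggregation induced by 20 uM heparin for 6 hr at 37 C. ThT (30 uM) added for 1 hr, then Alexa 594 FP read.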
G9a block = qHTS Assay for Inhibitors of Histone Lysine Methyltransferase G9a; Histone-lysine N-methyltransferase EHMT2 (Homo sapiens), Q96KQ7; G9a H3K9 monomethylation, AlphaScreen, 2 h; Potency, µM (series often up to 102 µM), inactives show at the highest dose activity, negative = inhibition, usual class: inhibitors; 8.8% of 350,000 active; AID 504332, 2011; note: potency is the fitted concentration of half-maximal effect; nearly all actives have a fitted effect of over 75% in size
Target sequence (Q96KQ7 913-1193 limits assumed): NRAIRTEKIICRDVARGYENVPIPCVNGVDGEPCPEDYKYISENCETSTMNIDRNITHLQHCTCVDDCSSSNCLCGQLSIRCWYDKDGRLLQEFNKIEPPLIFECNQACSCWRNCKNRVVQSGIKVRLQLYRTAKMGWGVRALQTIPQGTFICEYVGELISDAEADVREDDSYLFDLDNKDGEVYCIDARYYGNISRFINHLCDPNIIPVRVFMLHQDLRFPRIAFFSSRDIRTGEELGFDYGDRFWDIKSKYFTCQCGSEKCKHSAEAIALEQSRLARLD
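AlphaScreen read-out: biotin-H3K9 peptide (500 nM) methylation by 20 nM enzyme with 20 uM SAM, 2 h at room temperature after 15 min compound preincubation; anti-monomethyl H3K9 antibody plus donor/acceptor beads, 10 min dark.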
Sfp PPTase inh = qHTS Assay for Inhibitors of Bacillus subtilis Sfp phosphopantetheinyl transferase (PPTase); 4'-phosphopantetheinyl transferase ffp (Bacillus subtilis), Q9F4F7; Potency, µM, without a hit: largest response in the series, negative = inhibition, usual class: inhibitors; AID 1490, 2009; 3.5% of 310,000 active; Biochemical Sfp PPTase activity, qHTS;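 note: the enzyme is Sfp with the accession as filed and its product quenches rhodamine fluorescence; potency is the fitted concentration of half-maximal effect; 0% = enzyme reaction without inhibitor and -100% = no enzyme wells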
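After 15 min at room temperature with compound, 15 nM Sfp received 5 uM rhodamine-CoA plus 12.5 uM BHQ-2-ybbR (50 mM Hepes pH 7.6, 10 mM MgCl2). Rate came from the fluorescence difference over 30 min, ex 525/em 598 nm.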
Tau fibril ThT = qHTS for Inhibitors of Tau Fibril Formation, Thioflavin T Binding; Microtubule-associated protein tau (Homo sapiens), P10636; recombinant tau K18 P301L (four-repeat tau fragment), heparin-induced fibrillization, ThT fluorescence; Potency, µM (doses to about 57.4 µM), for the others: at the highest dose activity, negative = inhibition, most hits filed as inhibitors; 2.1% of 270,000 active; AID 1460, 2008; note: potency is the fitted concentration of half-maximal effect; nearly all actives have a fitted effect of over 55% in size
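Heparin-induced (20 uM) aggregation of recombinant human K18 P301L tau, 15 uM unlabeled with 0.24 uM labeled, pH 7 acetate buffer, 6 hr at 37 C with compound. Fibrils quantified by 30 uM ThT fluorescence after 1 hr ambient incubation.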
The depositor's hits bear a star; ? = inconclusive; · = no result shown; ! = not confirmed by another sample; [ ] = remark or other dose. Compounds with a hit are over-represented: about 11% of the library has one in this group of screens. Unless noted, calls come from the whole dose curve; as a rule, active = well fitted curve in the direction sought with a large enough effect; inconclusive = small, poorly fitted or top-dose-only effect, or another doubt; inactive = no such curve, though single readings can be large; an effect the other way counts as inactive or inconclusive. Unless noted, % is set by controls: 0 for no effect and ±100 for the full control effect.

SMILES	Coupling enz	Tau fluor counter	Tau FP inhib	G9a block	Sfp PPTase inh	Tau fibril ThT
O=C(c1ccccc1)c1cc2ccc(O)cc2oc1=O	1	5%	4%	-37%[59 µM]	-26%	-4%
COCc1cc(C)nc(N/N=C/c2ccc(-c3ccc(C(=O)O)c(Cl)c3)o2)c1C#N	4	-10%	7%	11µM*	-6%	-18%
Cc1occc1-c1nnc(SCC(=O)N2CCCCC2)o1	2	-1%	0%	-7%	21%	-3%
CCCCn1c(NS(=O)(=O)c2ccc(C)cc2)c(S(=O)(=O)c2ccccc2)c2nc3ccccc3nc21	-53*	-8%	-15%	?	12%	?
COC(=O)[C@@]1(Cc2ccc(F)cc2)[C@H]2c3cc(C(=O)N4CCCC4)n(Cc4ccc(C)c(F)c4F)c3C[C@H]2CN1C(=O)c1ccccc1	-3	-10%	-2%	·	-10%	-16%
S=C(Nc1ccccc1)N1CCc2ccccc21	0	·	·	19%[0.501 µM]	5%	·
O=C(NCc1ccccn1)c1ccc2c(=O)n(CCc3ccccc3)c(=O)[nH]c2c1	3	-9%	-12%	?	8%	-17%
Cc1ccc(S(=O)(=O)NCC(c2cccnc2)N2CCc3ccccc32)cc1 (centres undefined)	0	·	·	40µM*	-3%	·
O=C(c1ccccc1F)N1CCN(c2ccccc2)CC1	1	0%	10%	-7%[59 µM]	3%	-10%
CC(C)Cc1cc(C(=O)Nc2sc3c(c2C#N)CCC3)no1	7	-27%	8%	45µM*	56µM*	?
COc1ccccc1C(=O)Nc1ccc(OCC(=O)N2CCCCC2C)cc1 (centres undefined)	·	·	·	13%[12.7 µM]	·	·
Cc1ccc(S(=O)(=O)N(CC(=O)NCCSCc2ccco2)c2ccc(F)cc2)cc1	0	-10%	4%	·	56µM*	?
C[N+]1(C)CCC(=C2c3ccccc3CC(=O)c3sccc32)CC1	·	3%	2%	6.3µM*	6%	11%
CCSc1ccccc1C(=O)N1CCN(Cc2ccc3c(c2)OCO3)CC1	11	-3%	?	7.9µM*	?	-5%
CC(C)CCN(Cc1ccco1)C(=O)c1cc2c(Cl)nc3ccccc3c2s1	·	-28%	-2%	14%[59 µM]	·	?
CCOc1ccccc1NC(=O)NNC(=O)COc1cccc(C)c1C	-4	·	·	·	-2%	·
COC1=CC(=O)C(O)=C/C1=C\C=C\c1ccccc1	-17	?	16µM*	·	11µM*	7.9µM*
Cc1cccc(-c2sc(Nc3ccccc3)n[n+]2-c2ccc(F)cc2)c1	1	·	·	35µM*	16%	·
CCOC(=O)c1cccc(NC(=O)c2sc3nc[nH]c(=O)c3c2C)c1	·	-23%	?	5%[59 µM]	·	?
Cc1c(-c2ccc(Cl)cc2)c(=O)oc2ccc(OC(=O)N3CCOCC3)cc12	·	-11%	-9%	1%[59 µM]	·	-7%
Cc1cccnc1NC(=O)CN1C(=O)NC(C)(c2ccc3ccccc3c2)C1=O (centres undefined)	·	·	·	-30%	·	·
Cc1ccc(Nc2c(-c3ccc(N(C)C)cc3)nc3ccccn23)cc1	·	-26%	?	?	·	-13%
COc1ccc(-n2c(Cc3cccn3C)nnc2SCC(=O)Nc2cccc(OC)c2)cc1	3	-17%	4%	50µM*	-12%	-11%
O=C(CN1CCN(C(=O)c2ccco2)CC1)Nc1ccc(Cl)c(S(=O)(=O)N2CCOCC2)c1	2	-8%	?	56µM*	-1%	-2%
S=C(Nc1ccc(Cl)cc1)N(CCCN1CCOCC1)Cc1ccco1	1	-5%	6%	-10%[59 µM]	7%	5%
SMILES	Coupling enz	Tau fluor counter	Tau FP inhib	G9a block	Sfp PPTase inh	Tau fibril ThT
CCOC(=O)c1[nH]c2ccccc2c1NC(=O)Nc1ccc(OC)cc1	2	-27%	13%	50µM*	-22%	-19%
O=c1[nH][nH]c(C(F)(F)F)c1/C=N/N1CCOCC1	-1	-9%	-10%	40µM*	-7%	?
c1ccc(-c2ccc(-c3ccccn3)nn2)nc1	-4	0%	-15%	?	16µM*	-8%
Cc1cc(Br)ccc1NC(=O)CN(C)C(=O)c1cc(S(=O)(=O)N(C)C)ccc1N1CCCC1	·	·	·	·	3%	·
O=C(Nc1cccc2ncccc12)c1ccc(Cl)cc1	0	·	·	7.1µM*	-3%	·
O=C(NCCN1CCN(c2ccccc2)CC1)C1CCN(S(=O)(=O)c2cccc3nsnc23)CC1	4	-2%	-10%	19%[59 µM]	13%	-2%
COc1ccc(C(C(=O)NC2CCCC2)N(CCO)C(=O)Cn2nnc(-c3ccc(C)o3)n2)cc1OC (centres undefined)	4	·	·	28µM*	-1%	·
Cc1n[nH]c(C)c1CCN(C)Cc1cn(C)nc1-c1ccccc1F	1	-6%	-7%	·	12%	-9%
CC1CCN(c2ccc(/C=N\Nc3nncn3N)cc2[N+](=O)[O-])CC1	-19	-29%	-3%	?	79µM*	10µM*
CCOC(=O)c1sc(NC(=O)c2sccc2C)cc1C	-6	?	-14%	5%	10%	?
Nn1c(SCC(=O)Nc2ccccc2C(F)(F)F)nncc1=O	3	·	·	-26%	20%	·
CCC(C)NC(=O)c1ccccc1NC(=O)C1CCN(S(=O)(=O)Cc2ccccc2)CC1 (centres undefined)	·	-4%	1%	-32%[59 µM]	·	-6%
CCOc1ccc2nc(N(Cc3cccnc3)C(=O)c3ccc4c(c3)OCCO4)sc2c1	·	-13%	-4%	-1%[59 µM]	·	-7%
Cc1ccc(NC(=O)CCCc2ccccc2)nc1	1	-3%	4%	-5%	6%	2%
N#Cc1ccc(/C=C/C(=O)c2cccnc2)cc1	1	-2%	11%	25µM*	50µM*	?
O=C(Oc1ccccc1)N1CCC2(CC1)CN(c1ccccn1)C2	1	·	·	-1%[12.7 µM]	3%	·
Cc1ccc(Cn2ccnc2SCC(=O)NCc2ccccc2)cc1	·	-4%	-4%	8%[59 µM]	·	3%

Assay outcomes from PubChem BioAssay.
